# Several values for one entry are separate records, joined by “and”; a condition that tells them apart may be missing. Equal entries are not always repeated. Activity calls are given as the source filed them. Cut-off read from the data, not from the text of the source: active = inhibition above about 80%; inactive = the rest.
# Assay: UWB1.289_BRCA1 ovarian cancer growth, cell-based, BGB or cisplatin combinations (AID 1671459)
# Settings: UWB1.289 BRCA1 ovarian carcinoma, drug combinations, cisplatin combination, concentration series, at 5 µM, stronger effect = higher value
row,SMILES,inhibition
1,CCOC(=O)NCCCC(=O)NCCc1ccccc1,-5.77% and 15.9%
2,C[C@@]1(c2nc3c(C(N)=O)cccc3[nH]2)CCCN1,-27.7% and -31.9%
3,O=C(NCC1(c2nc(-c3ccccc3)cs2)CCOCC1)c1cccc(-c2noc(C(F)(F)F)n2)c1,8.95% and 1.52%

# Assay: human astrocyte viability loss, single and combined drugs, cytotoxicity control for chromothriptic childhood tumor combination screen, cell-based, BGB or cisplatin IC20 combos (AID 1671460);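 note: cells exposed to compounds for 96 hours before viability readout; 0% = vehicle and 100% = killing control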
# Settings: Human astrocytes, drug combinations, at 0.5 µM, stronger effect = higher value
row,SMILES,inhibition
1,CCOC(=O)NCCCC(=O)NCCc1ccccc1,6.08% (inactive) and 5.44% (inactive)
2,C[C@@]1(c2nc3c(C(N)=O)cccc3[nH]2)CCCN1,-5.3% (inactive) and -11.3% (inactive)
3,O=C(NCC1(c2nc(-c3ccccc3)cs2)CCOCC1)c1cccc(-c2noc(C(F)(F)F)n2)c1,-27.1% (inactive) and -7.2% (inactive)

# Same assay, conditions: Human astrocytes, drug combinations, measured here: combo with BGB IC20, at 0.5 µM, stronger effect = higher value
row,SMILES,inhibition
1,CCOC(=O)NCCCC(=O)NCCc1ccccc1,1.7% and -5.49%
2,C[C@@]1(c2nc3c(C(N)=O)cccc3[nH]2)CCCN1,-6.99% and -18.5%
3,O=C(NCC1(c2nc(-c3ccccc3)cs2)CCOCC1)c1cccc(-c2noc(C(F)(F)F)n2)c1,-8.11% and -1.8%

# Same assay, conditions: Human astrocytes, drug combinations, measured here: combo with cisplatin IC20, at 0.5 µM, stronger effect = higher value
row,SMILES,inhibition
1,CCOC(=O)NCCCC(=O)NCCc1ccccc1,7.7% and 23%
2,C[C@@]1(c2nc3c(C(N)=O)cccc3[nH]2)CCCN1,-13.8% and -3.66%
3,O=C(NCC1(c2nc(-c3ccccc3)cs2)CCOCC1)c1cccc(-c2noc(C(F)(F)F)n2)c1,-58.3% and -12.6%

# Assay: growth inhibition of BT084 medulloblastoma cells, cell-based, ICGC_MB145, cisplatin and BGB IC40 combos (AID 1671461);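 note: cells exposed to drugs for 96 hours; 0% = vehicle DMSO and 100% = high DMSO full killing control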
# Settings: drug combinations, at 0.5 µM, stronger effect = higher value
row,SMILES,inhibition
1,CCOC(=O)NCCCC(=O)NCCc1ccccc1,-9.48% (inactive) and -15.9% (inactive)
2,C[C@@]1(c2nc3c(C(N)=O)cccc3[nH]2)CCCN1,-3.53% (inactive) and 6.53% (inactive)
3,O=C(NCC1(c2nc(-c3ccccc3)cs2)CCOCC1)c1cccc(-c2noc(C(F)(F)F)n2)c1,-4.68% (inactive) and 10.6% (inactive)

# Same assay, conditions: drug combinations, cisplatin combination, at 0.5 µM, stronger effect = higher value
row,SMILES,inhibition
1,CCOC(=O)NCCCC(=O)NCCc1ccccc1,-0.569% and -16.9%
2,C[C@@]1(c2nc3c(C(N)=O)cccc3[nH]2)CCCN1,-17.4% and -25.6%
3,O=C(NCC1(c2nc(-c3ccccc3)cs2)CCOCC1)c1cccc(-c2noc(C(F)(F)F)n2)c1,-2.52% and 12.6%

# Same assay, conditions: drug combinations, cisplatin combination, at 5 µM, stronger effect = higher value
row,SMILES,inhibition
1,CCOC(=O)NCCCC(=O)NCCc1ccccc1,-138% and -1.29%
2,C[C@@]1(c2nc3c(C(N)=O)cccc3[nH]2)CCCN1,-105% and -12.9%
3,O=C(NCC1(c2nc(-c3ccccc3)cs2)CCOCC1)c1cccc(-c2noc(C(F)(F)F)n2)c1,12.8% and 27.4%

# Same assay, conditions: drug combinations, measured here: BGB IC40 combination 0.05 uM, at 0.05 µM, stronger effect = higher value
row,SMILES,inhibition
1,CCOC(=O)NCCCC(=O)NCCc1ccccc1,-26.7% and -17.1%
2,C[C@@]1(c2nc3c(C(N)=O)cccc3[nH]2)CCCN1,-13.2% and 18.5%
3,O=C(NCC1(c2nc(-c3ccccc3)cs2)CCOCC1)c1cccc(-c2noc(C(F)(F)F)n2)c1,16% and -10.3%

# Same assay, conditions: drug combinations, single agent, at 5 µM, stronger effect = higher value
row,SMILES,inhibition
1,CCOC(=O)NCCCC(=O)NCCc1ccccc1,-8.38% and 9.97%
2,C[C@@]1(c2nc3c(C(N)=O)cccc3[nH]2)CCCN1,2.42% and -15%
3,O=C(NCC1(c2nc(-c3ccccc3)cs2)CCOCC1)c1cccc(-c2noc(C(F)(F)F)n2)c1,15.3% and 24.7%

# Assay: growth inhibition of RCMB18 medulloblastoma cells, cell-based, cisplatin and BGB IC40 combos (AID 1671462);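 note: cells exposed to compound for four days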
# Settings: at 0.5 µM, stronger effect = higher value
row,SMILES,inhibition
1,CCOC(=O)NCCCC(=O)NCCc1ccccc1,-8.55% (inactive) and -27.8% (inactive)
2,C[C@@]1(c2nc3c(C(N)=O)cccc3[nH]2)CCCN1,-29.1% (inactive) and -18.3% (inactive)
3,O=C(NCC1(c2nc(-c3ccccc3)cs2)CCOCC1)c1cccc(-c2noc(C(F)(F)F)n2)c1,-34.6% (inactive) and 5.45% (inactive)

# Same assay, conditions: cisplatin combo, at 5 µM, stronger effect = higher value
row,SMILES,inhibition
1,CCOC(=O)NCCCC(=O)NCCc1ccccc1,7.25% and -23.2%
2,C[C@@]1(c2nc3c(C(N)=O)cccc3[nH]2)CCCN1,-12.7% and -24.7%
3,O=C(NCC1(c2nc(-c3ccccc3)cs2)CCOCC1)c1cccc(-c2noc(C(F)(F)F)n2)c1,-80.8% and -19.2%

# Same assay, conditions: measured here: BGB IC40 combination, at 0.05 µM, stronger effect = higher value
row,SMILES,inhibition
1,CCOC(=O)NCCCC(=O)NCCc1ccccc1,-14% and -29.5%
2,C[C@@]1(c2nc3c(C(N)=O)cccc3[nH]2)CCCN1,9.85% and -28.2%
3,O=C(NCC1(c2nc(-c3ccccc3)cs2)CCOCC1)c1cccc(-c2noc(C(F)(F)F)n2)c1,-21% and 1.81%

# Same assay, conditions: measured here: combination with cisplatin, at 0.5 µM, stronger effect = higher value
row,SMILES,inhibition
1,CCOC(=O)NCCCC(=O)NCCc1ccccc1,4.17% and -12.7%
2,C[C@@]1(c2nc3c(C(N)=O)cccc3[nH]2)CCCN1,-32.2% and 3.58%
3,O=C(NCC1(c2nc(-c3ccccc3)cs2)CCOCC1)c1cccc(-c2noc(C(F)(F)F)n2)c1,-74.6% and 3.89%

# Same assay, conditions: single agent, at 5 µM, stronger effect = higher value
row,SMILES,inhibition
1,CCOC(=O)NCCCC(=O)NCCc1ccccc1,-2.65% and -61.4%
2,C[C@@]1(c2nc3c(C(N)=O)cccc3[nH]2)CCCN1,-6.99% and -21%
3,O=C(NCC1(c2nc(-c3ccccc3)cs2)CCOCC1)c1cccc(-c2noc(C(F)(F)F)n2)c1,14.7% and 26.4%

# Assay: growth inhibition of CRL1545 osteosarcoma cells, cell-based, cisplatin and BGB IC20 combos (AID 1671464);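 note: cells exposed to compound for 96 hours before readout; 0% = vehicle DMSO and 100% = high DMSO killing control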
# Settings: at 0.5 µM, stronger effect = higher value
row,SMILES,inhibition
1,CCOC(=O)NCCCC(=O)NCCc1ccccc1,-24.2% (inactive) and -17.6% (inactive)
2,C[C@@]1(c2nc3c(C(N)=O)cccc3[nH]2)CCCN1,-24.4% (inactive) and -51.1% (inactive)
3,O=C(NCC1(c2nc(-c3ccccc3)cs2)CCOCC1)c1cccc(-c2noc(C(F)(F)F)n2)c1,-45.6% (inactive) and -15.7% (inactive)

# Same assay, conditions: measured here: with BGB IC20 combination, at 0.5 µM, stronger effect = higher value
row,SMILES,inhibition
1,CCOC(=O)NCCCC(=O)NCCc1ccccc1,-40% and -29.3%
2,C[C@@]1(c2nc3c(C(N)=O)cccc3[nH]2)CCCN1,-33.5% and -35.5%
3,O=C(NCC1(c2nc(-c3ccccc3)cs2)CCOCC1)c1cccc(-c2noc(C(F)(F)F)n2)c1,-23% and -21.2%

# Source: PubChem BioAssay
